The source made the active and inactive calls. The calls were made as follows: active = hit-call score of the fitted dose curve at least 0.9, where 1 is the maximum; inactive = score below 0.9.
Read-out: Nuclear factor erythroid 2-related factor 2 (Homo sapiens) (UniProt Q16236)
Assay: LTEA_HepaRG_NFE2L2: Life Technologies and Expression Analysis (LTEA) Assay for Nuclear factor erythroid 2-related factor 2 (NFE2L2) Transcription Factor using HepaRG (AID 2283527);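 as to outcome: TaqMan qRT-PCR transcript level normalised to ACTB GAPDH and POLR2A housekeeping genes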
Conditions: mRNA level, 48 h; actives raise or lower the signal
Description: LTEA_HepaRG is a cell based, multiplexed-readout assay that uses HepaRG, a human liver cell line, with measurements taken at 48 hours after chemical dosing on a 96-well plate.LTEA_HepaRG_NFE2L2 is one of 102 assay component(s) measured in the LTEA HepaRG cell culture assay. It is a marker of Inflammation/injury.Data from the assay component LTEA_HepaRG_NFE2L2 was analyzed into 1 endpoint. This assay endpoint, LTEA_HepaRG_NFE2L2, was analyzed with bidirectional fitting relative to DMSO as the negative control and baseline of activity. Using a type of inducible reporter, measures of mRNA induction for gain or loss-of-signal activity can be used to understand regulation of transcription factor activity. To generalize the intended target to other relatable targets, this assay endpoint is annotated to the dna binding intended target family, where the subfamily is basic leucine zipper.
A total of 1060 chemcials from the ToxCast library were tested in eight-point concentration-response experiments. Cell culture and cytotoxicity assays were conducted at Thermo Fisher Scientific's Custom Services facility (Madison, WI). A single lot of human HepaRG cells (Thermo Fisher Scientific, Frederick, MD) was used for the cell culture experiments. 96-well format collagen type I coated plates of human HepaRG cells were prepared using established methods. Briefly, cryopreserved HepaRG cells were thawed, plated at a density of approximately 100,000 cells/well in HepaRG Thaw, Plate, and General Purpose media (HPRG770, Thermo Fisher Scientific), and incubated for 48 hours. 0.5% DMSO was selected as vehicle control to balance the requisite need of DMSO in HepaRG cultures to maintain differentiation (for example, baseline metabolism, proportions of hepatocytes vs. cholangiocytes), while enabling further hepatic receptor pathway activation (for example, PXR and CAR) in response to chemical exposure. 48 hours after plating, the culture medium was replaced with HepaRG Serum-Free Incudtion Media. Cells were exposed to each test chemical in duplicate and maintained in CO2 incubators for another 48 hours. Chemical plates were thawed to room temperature and 200x concentrations of treatment groups were prepared. 8-point conentration-reponse curves were made with the highest exposure at 100 uM, followed by half-log dilutions, all in 0.5% DMSO. Each test plate contained variouse controls, induction positive controls (1mM phenobarbital), cytotoxicity positive controls ([…] aflatoxin B1), vehicle controls (0.5% DMSO), and total lysis controls (0.5% DMSO). Cell morphology images were taken using an Essen IncuCyte FLR automated microscope, with six 96-well plates imaged in about 24 minutes. Images were captured and exported and JPEG files. Spent culture media was transfered to black-well plates for the LDH assay, and remaining media was sorted at -80 C for later use. Cells were treated with RLT buffer and frozen until shipped for gene expression analysis. Total RNA was isolated from the cell suspension in 75 uL of Buffer RLT (Qiagen, Germantown, MD 20874) by Quintiles/Expression Analysis (Durham, NC) using a custom isolation procedure. Total RNA from each plate well was transferred to a preamplification plate. Fluidigm's 96.96 Dynamic ArrayTM (Fluidigm, Amsterdam, the Netherlands) technology was used for gene expression analyses by quantitative reverse transcription polymerase chain reaction (qRT-PCR, performed by Quintiles/Expression Analysis, Durham, NC)89. Standard TaqManTM Assays (Applied Biosystems/ThermoFisher Scientific, Foster City, CA) were used to assess the expression of 93 genes selected based on their selectivity and sensitivity to important hepatic receptors known to be modulated by environmental chemicals; importance in human hepatocyte functionality; and hepatotoxicity. […]

Chain of Nuclear factor erythroid 2-related factor 2 (Homo sapiens) (Q16236 whole entry, looked up): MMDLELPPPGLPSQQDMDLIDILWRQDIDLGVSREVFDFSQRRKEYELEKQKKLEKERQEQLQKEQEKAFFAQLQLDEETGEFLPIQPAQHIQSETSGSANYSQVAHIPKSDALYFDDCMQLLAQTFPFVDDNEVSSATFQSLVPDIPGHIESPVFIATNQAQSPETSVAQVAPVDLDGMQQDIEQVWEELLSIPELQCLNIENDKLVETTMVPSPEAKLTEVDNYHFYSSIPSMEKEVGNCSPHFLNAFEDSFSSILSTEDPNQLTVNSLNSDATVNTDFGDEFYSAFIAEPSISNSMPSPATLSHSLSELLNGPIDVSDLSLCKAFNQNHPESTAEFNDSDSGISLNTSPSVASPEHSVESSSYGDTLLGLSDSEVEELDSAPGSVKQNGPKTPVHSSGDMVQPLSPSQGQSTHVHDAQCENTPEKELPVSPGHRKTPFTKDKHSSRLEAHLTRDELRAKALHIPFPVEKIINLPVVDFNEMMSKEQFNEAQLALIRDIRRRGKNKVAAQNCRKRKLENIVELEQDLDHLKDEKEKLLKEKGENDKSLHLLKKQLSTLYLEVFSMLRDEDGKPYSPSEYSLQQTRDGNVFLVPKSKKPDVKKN

| Compound | AC50 | outcome |
| --- | --- | --- |
| N=C(N)c1ccc(OCCCCCOc2ccc(C(=N)N)cc2)cc1 | 10.1 µM (active) |  |
| CCCCCCCCCCCCOS(=O)(=O)O |  | inactive |
| CCCCCCCCCCCCCCC |  | inactive |
| Cc1[nH]nc2c1N=C(c1ccccc1Cl)c1cc([N+](=O)[O-])ccc1N2 | 85.1 µM (active) |  |
| CCC(C)c1ccccc1O (stereo not given) |  | inactive |
| CCCCC(CC)C(=O)O (stereo not given) |  | inactive |
| CN(Cc1cnc2nc(N)nc(N)c2n1)c1ccc(C(=O)N[C@@H](CCC(=O)O)C(=O)O)cc1 |  | inactive |
| OCC(CO)(CBr)CBr |  | inactive |
| CCCCC=O |  | inactive |
| O=C1NS(=O)(=O)c2ccccc21 |  | inactive |
